# Test results taken from PubChem BioAssay AID720518 (National Center for Advancing Translational Sciences (NCATS), 2013).
# Inconclusive results are not listed. A number with no mark means an inactive call. Calls follow the shape of the full dose curve.
# Assay: qHTS for Inhibitors of Cell Surface uPA Generation: Wild-type Protective Antigen (WT-PrAg) Counterscreen for Cherry-picked Compounds; also: 0% is about no effect
# Details: cells, WT protective antigen toxicity counterscreen; series mostly up to 115 µM; activity (protection): at the top concentration
row,SMILES,activity (protection)
1,CCN(CC)S(=O)(=O)c1ccc(C(=O)Nc2cccc(C)c2)cc1,-2.04%
2,CSc1nc(N)nc2c1ncn2CC(=O)NCC1CCCO1 (stereo not given),0.724%
3,Cc1c(NC(=S)Nc2ccc(Cl)cc2)c(=O)n(-c2ccccc2)n1C,-0.304%
4,O=C(Cc1ccc(Cl)cc1)c1c[nH]c(C(=O)NCCCn2ccnc2)c1,1.41%
5,CCOc1ccc(C(=O)NCCO)cc1,-0.622%
6,O=C(Cc1n[nH]c(=O)c2ccccc12)Nc1cccc(S(=O)(=O)N2CCCCCC2)c1,-2.16%
7,CC/C(=N\Nc1ccccc1[N+](=O)[O-])c1ccc(O)cc1,-1.06%
8,COc1ccc([C@@H]2[C@@H]3C(=O)N(C(C)(C)C)C(=O)[C@@H]3[C@]3(C)C(=O)N(c4cccc(Cl)c4)C(=O)N23)cc1,2.55%
9,O=C(NC[C@H]1CCCO1)c1cccc2c1C(=O)c1ccc(-c3ccc(F)cc3OCc3ccccc3)cc1S2(=O)=O,-1.01%
10,CC1=C(C(=O)OCc2ccccc2)C(c2cccc([N+](=O)[O-])c2)NC(=O)N1 (stereo not given),-1.14%
11,COc1ccc2cc(CCNC(=O)c3ccc4c(c3)OCO4)c(=O)[nH]c2c1,-0.196%
12,CC(C)(C)OC(=O)NCCCCCNC(=O)c1[nH]cnc1C(=O)Nc1ccc(Cl)cc1,-1.37%
13,CCOc1ccc(NS(=O)(=O)c2ccc(C(=O)N3CCC3)cc2)cc1,-0.678%
14,Cc1nc(C(=O)N2CCC(n3nccc3NC(=O)Nc3ccccc3Cl)CC2)cs1,-1.86%
15,CCCOc1ccc(S(=O)(=O)NNC(=O)c2cc3ccccc3o2)cc1,-2.15%
16,COc1ccc(NC(=O)CN2C(=O)CSc3ncccc32)cc1,1.25%
17,O=C(NC1CCCCC1)C(c1ccco1)N(C(=O)c1csnn1)c1cccc(Cl)c1 (stereo not given),1.16%
18,Cc1ncc(CN2CCCC(C(=O)c3cccc(OC(C)C)c3)C2)s1 (stereo not given),-1.26%
19,Cc1[nH]c2ccccc2c1C(=O)COC(=O)c1cccc(S(=O)(=O)N2CCCCC2)c1,1.61%
20,CCOC(=O)Cc1csc(NC(=O)Nc2cccc(OC)c2)n1,2.04%

row,SMILES,activity (protection)
1,O=C1C[C@@H]2CCN3C(=O)CCC[C@@H]([C@H]23)[C@H]1Cc1ccccc1,-0.693%
2,CCOc1cc(C)c(S(=O)(=O)N2CCCCC2)cc1C,-1.61%
3,COc1cccc(C(=O)Cn2c(NCCCO)nc3ccccc32)c1,-0.884%
4,CCSC1=NCCN1S(=O)(=O)c1ccc(Cl)cc1,-1.62%
5,COc1cc(CN2CCN(S(=O)(=O)c3ccccc3)CC2)cc(OC)c1OC,-0.212%
6,COc1ccc(NS(=O)(=O)c2cc3c(cc2C)NC(=O)CO3)c(OC)c1,-1.08%
7,COc1ccccc1NC(=O)Cn1ncc2c1-c1ccccc1OC2,-0.171%
8,COc1ccc(C(=O)OCC(=O)N(C)C2CCS(=O)(=O)C2)cc1S(=O)(=O)N(C)Cc1ccccc1 (stereo not given),1.43%
9,CCOC(=O)c1cc(-c2ccccc2C)n(CC2CC(c3ccc(OC)cc3)=NO2)n1 (stereo not given),-2.18%
10,C=CCn1c(SCc2ccc(C(=O)NCCO)cc2)nc2ccccc2c1=O,-1.45%
11,Cc1cccc(C)c1NC(=O)c1c(O)c2ccccc2[nH]c1=O,-2.65%
12,COc1ccc(N(CN2C(=O)c3ccccc3C2=O)C(=O)C(C)C)cc1,-0.0709%
13,O=C(c1ccccn1)C1CCCN(Cc2cn[nH]c2-c2cc3ccccc3o2)C1 (stereo not given),-1.56%
14,COc1ccccc1CNC(=O)CCn1c(=O)oc2ccccc21,-0.71%
15,COc1ccc(C2=NS(=O)(=O)N(C)C(C(=O)NCc3ccccn3)=C2)cc1,-1.14%
16,O=C(Cc1ccccc1)Nc1ccc(NC(=O)c2ccccc2)c(Cl)c1,-1.13%
17,CCCN1CCN(C(=O)CCCn2c(C)c3cnn(-c4ccccc4)c(=O)c3c2C)CC1,-1.21%
18,CCC(NC(=O)Cc1c(C)c2c(cc(C)c3c(C)c(C)oc32)oc1=O)C(=O)O (stereo not given),-2.27%
19,COC(=O)Cc1c(C)c2ccc(OCC(=O)N3CCCC(C)C3)c(C)c2oc1=O (stereo not given),-1.64%
20,Clc1ccccc1N1CCN(c2ncnc3nc[nH]c23)CC1,-0.131%
